The campaign covered roughly 310,000 compounds. About 410 (0.13%) were called active. Inconclusive results (about 2%) are left out. No rule for the calls is given here. A selection follows. Potency and affinity values are given separately.
Test: RSV antiviral activity via CPE protection, HEp-2 cells, primary 10 µM value included (AID 2391)
Conditions: RSV-induced CPE inhibition, at 10 µM, stronger effect = higher value

CPE inhibition, inactive:
Cc1ccc(S(=O)(=O)[N-]c2nc3ccccc3nc2-n2cc[n+](CCC(C)C)c2)cc1 0.13%
COc1cc(NC(=S)N2CCN(Cc3ccccc3)CC2)cc(OC)c1 4.9%
Cc1cc(/C=C2/NC(=O)NC2=O)c(C)n1C 3.8%
Cc1cccc(-n2c(C)cc(/C=C3\NC(=O)NC3=O)c2C)c1 5.86%
Cc1cc(/C=C2\C(=O)NN(c3ccccc3)C2=O)c(C)n1-c1ccccc1O -1.31%
Cc1cc(/C=C2/C(=O)NN(c3ccccc3)C2=O)c(C)n1-c1cccc(O)c1 1.07%
Cc1cc(/C=C2/NC(=O)NC2=O)c(C)n1-c1ccccn1 2.98%
Cc1cc(/C=C2/NC(=O)NC2=O)c(C)n1-c1ccncc1 19.7%
O=C(NNC1=NS(=O)(=O)c2ccccc21)c1ccccc1Cl 1.71%
CC(CC(=O)NC1CCCCC1)S(=O)(=O)c1ccc2c(c1)CCN2C(=O)C1CC1 (centres undefined) 0.99%
CCC(=O)Nc1ccc(C(=O)CSc2nnc(-c3cccnc3)o2)cc1 -0.13%
COc1cc([N+](=O)[O-])ccc1NC(=O)CSc1ccccn1 4.53%
O=C(Nc1ccc(O)c2c(=O)cc(-c3ccccc3Cl)oc12)c1cccc(Cl)c1 -0.66%
CSc1cc(-c2ccc(Cl)cc2)c(C(=O)NN)s1 0.87%
COC(=O)c1nc(N)sc1C 1.76%
COc1ccc(S(=O)(=O)N2CC(C(=O)O)Oc3ccc(CC(=O)O)cc32)cc1 (centres undefined) 1.19%
O=C(Nc1ccc(N2CCCC2)c(Cl)c1)c1cccnc1 5.52%
O=C(Nc1ccc(N2CCOCC2)c(Cl)c1)c1cccnc1 4.29%
O=C(CSc1nnc2ccccn12)NC(=O)NC1CCCC1 0.11%
COc1cccc(OC)c1C(=O)Nc1ccc(C)cc1C(=O)c1ccccc1 6.46%
Cc1nc(CCNS(=O)(=O)c2cccnc2)cs1 -0.89%
COc1ccc(NC(=O)c2cn(-c3ccccc3)nc2-c2cc3ccccc3o2)cc1 14.1%
O=C(Nc1ccc([N+](=O)[O-])cc1)c1cn(-c2ccccc2)nc1-c1cc2ccccc2o1 0.46%
COc1cc(C=O)ccc1OCc1cccc(Br)c1 1.17%
CC(=O)Nc1cccc(NC(=O)c2cccc(S(=O)(=O)N3CCN(Cc4ccccc4)CC3)c2)c1 1.07%
O=C(Nc1ccc2c(c1)OCO2)[C@@H]1[C@@H]2C(=O)N(C3CCCCC3)C(=O)[C@@H]2C2c3ccccc3C=CN21 (some centres undefined) 2.62%
COc1ccc(C(C[N+](=O)[O-])c2c(-c3ccccc3)cc3ccccn23)cc1 (centres undefined) 7.08%
COc1ccc(C(C[N+](=O)[O-])c2c(C)cc3ccccn23)c(OC)c1 (centres undefined) 3.91%
COC(=O)CSc1nc2ccc(NC(=O)CSc3nnnn3Cc3ccccc3)cc2s1 1.43%
COc1ccccc1OCCOCCOc1c(C)cc(C)cc1Br 1.97%
COc1ccccc1CNC(=O)c1cc2c(=O)[nH]c3ccccc3c2n1C 16.5%
CCOc1ccccc1CNC(=O)c1c([N+](=O)[O-])c(C)nn1C 0.22%
CCOc1ccccc1CNC(=O)c1cc2occc2n1C 2.63%
CCOc1ccccc1CNC(=O)Cn1c(=O)oc2ccccc21 -0.15%
COc1ccccc1CNC(=O)c1oc2ccccc2c1C 1.89%
CCOc1ccccc1CNC(=O)c1cn(C)c(=O)c2c1c1ccccc1n2C 6.47%
Cc1cc(NC(=O)CCC(=O)N(CC(=O)NCC2CCCO2)c2cccc(F)c2)no1 (centres undefined) 0.87%
CC(=O)NC1(C(F)(F)F)C(=O)Nc2c1c(=O)[nH]c(=O)n2-c1ccccc1 (centres undefined) -0.08%
CCCCCCC(=O)N1CCC(c2nc3c(nnn3Cc3ccccc3Cl)c(=O)[nH]2)CC1 -3.63%
Cc1ccc(Nc2ccc(S(=O)(=O)N3CCOCC3)cc2[N+](=O)[O-])cc1C 7.23%
CC1=Nc2cc(C(=O)N3CCCCC3)ccc2Sc2ccc(C)cc21 4.9%
CC1=Nc2cc(C(=O)N3CCCC3)ccc2Sc2ccc(C)cc21 3.72%
COc1ccc(N2CCN(c3nc(C)c(C)c(=O)[nH]3)CC2)cc1 1.02%
COCCOc1cc(NC(=O)CS(=O)CC(=O)N(C)C)c(Cl)cc1Cl (centres undefined) 1.9%
O=C(Nc1ccccc1)c1ccc(NC(=O)C2CC2)cc1 2.88%
O=C(Nc1ccc(Nc2ccccc2)cc1)C1CC1 0.83%
CNC(=O)CO/N=C/c1ccc(N(C)C)cc1 2.24%
COc1ccc2cc(CN(Cc3cccnc3)S(=O)(=O)c3ccccc3)c(=O)[nH]c2c1 5.1%
CCCNC(=O)c1cc(S(=O)(=O)N2CCCCC2)ccc1N1CCOCC1 -0.63%
CCC(=O)Nc1nonc1-c1nc2ccccc2n1CC(C)C 4.88%
CCn1c(-c2nonc2NC(=O)c2ccccc2)nc2ccccc21 -1.62%
CC(C)NC(=O)CSc1ccccc1C(=O)NNC(=O)Cn1ccc(C(F)(F)F)n1 -1.83%
CCOc1ccc(C(C)=O)cc1CN1C(=O)NC2(CCCCCC2)C1=O -0.88%
CCOC(=O)c1nn(-c2ccccc2)c(=O)cc1OCC(=O)Nc1cc(C)ccc1OC 0.86%
O=C(NCc1cccs1)C1CCN(C(=O)NCc2ccccc2)CC1 0.51%
CCN1C(=O)/C(=C2/C(=O)N3c4c(cc(OC(C)=O)cc42)C(C)=CC3(C)C)SC1=S 7.27%
COc1cc2c3c(c1)/C(=C1/SC(=S)NC1=O)C(=O)N3C(C)(C)C=C2C 17.4%
Cc1ccc(OCCNC(=O)CCc2ccccc2)cc1C -0.93%
CCc1nccn1S(=O)(=O)c1ccc2ccccc2c1 1.31%

From PubChem BioAssay AID2391 (Southern Research Specialized Biocontainment Screening …, 2010)
